# From ChEMBL document CHEMBL3988442, “University of Dundee, Small-Polar-MMV Screening Library” (2021)
# In all, about 48,000 compounds went through this assay and about 13,000 (27%) showed an effect of 50% or more. The list shows a part of the results.
# Test system: Wolbachia pipientis
# Experiment: Anti-Wolbachia Cell-Based Screen
# Type: functional
# Design: scale not given: in the data most compounds retested in dose-response had high values
# Conditions: 5 µM
row,Structure (SMILES),Percent Effect
1,O=C1CCC(=O)N1CCN1CCC(=Cc2ccccc2)CC1,-0.4568%
2,CCc1nc(CN2CCCN(C(=O)CCc3ccco3)CC2)cs1,-5.985%
3,Cc1nn(C)c2c(=O)n(CC(=O)Nc3cc(Cl)cc(Cl)c3)nnc12,4.089%
4,N#Cc1cnc(NCc2cccc(C(=O)N3CCCC3)c2)c(Cl)c1,-5.94%
5,CN(C)CCN1CCCC12CCCN(Cc1ccoc1)C2.O=C(O)C(F)(F)F.O=C(O)C(F)(F)F.O=C(O)C(F)(F)F (stereo not given),19.5%
6,O=C(COCc1ccccc1Cl)N1CCCC(n2cccn2)C1 (stereo not given),1.04%
7,CC(C)(C)c1noc(-c2nc3c([nH]2)CCCNC3=O)n1,2.046%
8,COCC(=O)N1CCN(C(=O)C2(c3ccc(C)c(OC)c3)CC2)CC1,8.797%
9,CC(C)(C)C(O)CCNC(=O)c1ccc(F)cc1Cl (stereo not given),15.76%
10,CNC(=O)c1ccc(NC(=O)NC(C)c2cc(C)oc2C)c(C)c1 (stereo not given),-1.593%
11,CC(C)[C@@H](CO)Nc1cc(-c2cn[nH]c2)ncn1,127.6%
12,CCOC[C@H]1CC[C@H]2[C@H](CCN2S(=O)(=O)Cc2ccccc2)O1,-6.562%
13,Cc1ccc(S(=O)(=O)N2CCC(c3n[nH]cc3C(=O)N(C)C)CC2)cc1,124.5%
14,COc1ccc(-n2nnc(C(=O)NC(C)C)c2C2CC2)cc1,16.07%
15,CC(=O)NCC(=O)N1CCN(Cc2ccncc2)c2ncccc2C1,-10.24%
16,Cc1cccc(NC(=O)NCCCn2nc3ccccn3c2=O)c1C,-5.568%
17,O=C(c1cccnc1)C1CCCN(c2nnc(C3CC3)o2)C1 (stereo not given),-9.968%
18,O=C(CC1CC1)N1CC[C@@H]2[C@H](CC1)N(Cc1cccnc1)CCS2(=O)=O.O=C(O)C(F)(F)F.O=C(O)C(F)(F)F,93.65%
19,O=C(c1cccnc1-n1cncn1)N1CCc2ccccc2C1,12.03%
20,FC(F)(F)c1[nH]nc2c1CN(Cc1ccccc1)CC2,-6.07%
21,CN(Cc1ncnn1C)c1ccnc(Cc2ccccc2)n1,-0.8819%
22,c1cc2c(cc1CN1CCN(Cc3noc(C4CC4)n3)CC1)OCO2,111.2%
23,COc1cccc(-c2nc(C)c(C(=O)N[C@@H](C)C(=O)O)s2)c1,-5.733%
24,CCC[C@H]1CN(c2nc(CO)cs2)C[C@@H]1NC(=O)C1CCC1,94.3%
25,CCSc1ccccc1C(=O)NCCN1CCC(c2cccs2)CC1,153.4%
26,COc1ccc(CN2CCN(CC3CC3)[C@@H]3CS(=O)(=O)C[C@@H]32)cc1C,20.23%
27,CCCc1nc(C)c(C(=O)NCCn2ccnc2)s1,-2.524%
28,O=C1Nc2ccccc2CC12CCCN2Cc1ccc(F)cc1 (stereo not given),106.5%
29,CCN1C[C@@H]2CN(S(=O)(=O)c3cccs3)C[C@@H]2C1=O,-17.06%
30,CC(C)CCN1C2(CCN(C(=O)C3(C)CC3)C2)c2ccccc2S1(=O)=O (stereo not given),92.1%
